# From PubChem BioAssay AID2501 (Southern Research Specialized Biocontainment Screening …, 2010)
# About 1,200 (55%) of roughly 2,200 compounds were called active. So high a share suggests a set chosen from earlier hits. Some of the results follow. Values without a mark were called inactive. No cut-off is given here; in the data, nearly all actives have IC50 up to about 92 µM.
# Assay: counter assay for TAg ATPase ADP read-out – biochemical, ADP-Hunter, fluorescence, counter-screen (AID 2501);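 note: purified T antigen ATPase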;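 for inhibition: 0% = enzyme with vehicle and 100% = reference inhibitor wells; higher means more inhibition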
# Conditions: series mostly up to 100 µM; inhibition: at the top concentration
Compound,inhibition,IC50
O=C1NC(=O)C(c2ccccc2[N+](=O)[O-])=C1Nc1ccc(O)c(Cl)c1,,11.8 µM (active)
CN1CCN(S(=O)(=O)c2ccc3c(c2)NC(=O)C2CCCN32)CC1 (centres undefined),-7.97%,
CC(C)S(=O)(=O)C1=NSC2=NC(=O)/C(=C\c3ccc(-c4ccccc4)o3)C(=N)N21,1.67%,
COc1ccc(NC2CCCN(C(=O)c3cccc(C(F)(F)F)c3)C2)cc1OC (centres undefined),,12 µM (active)
COc1cc(/C=C2/C(=O)NN(c3ccc(Cl)cc3)C2=O)ccc1OC(=O)c1ccco1,,80 µM (active)
CCn1cnc2cc(NCc3ccc(N(C)C)cc3)ccc21,,10.5 µM (active)
COc1cc(/C=C2\SC(=S)N(C(C(=O)O)c3ccccc3)C2=O)ccc1O (centres undefined),,7.98 µM (active)
Cc1nc2sc(C(c3ccco3)N3CCC(C)CC3)c(O)n2n1 (centres undefined),-26.5%,
CCCCOC1(c2ccccc2)NC(=S)NN=C1c1ccccc1 (centres undefined),,4.2 µM (active)
CC(=O)Oc1c(/C=C(\C#N)C(N)=O)[nH]c2ccccc12,,27.2 µM (active)
O=C(Nc1ccc(Cl)c(Cl)c1)Oc1ccc(NC(=O)c2ccco2)cc1,,23.2 µM (active)
COc1ccc(-c2nnc(SC(C)C(=O)Nc3c(C)n(C)n(-c4ccccc4)c3=O)o2)cc1 (centres undefined),3.49%,
N#C/C(=C\c1ccc(O)c(O)c1)C(=O)NCCc1ccccc1,,5.36 µM (active)
Cc1ccccc1CN(C)C(=O)COC(=O)CSc1ccc([N+](=O)[O-])cc1,-30.8%,
NC(=O)Cn1c(=O)n(CCC(=O)NCCSCc2ccccc2)c(=O)c2ccccc21,-26.1%,
O=C(OCCCN1CCOCC1)c1ccc(O)c(O)c1,,9.99 µM (active)
CCOc1cc(/C=N/n2cnnc2)ccc1O,,6.86 µM (active)
O=C1NC(=S)SC1=C1CCCC1,23.6%,
COc1cc(/C=C2/C(=O)c3cccc([N+](=O)[O-])c3C2=O)c(Br)cc1O,,23.4 µM (active)
COc1ccc(N2CCC(CNC(=S)Nc3c(C)cccc3C)C2)cc1 (centres undefined),,7.45 µM (active)
COC/C=C/C1=CC2=CC(=O)C(C)(OC(=O)c3cnc4ccccc4n3)C(=O)C2=CO1 (centres undefined),-8.04%,
O=C(C[n+]1ccccc1)N/N=C/c1ccc(O)cc1,,3.04 µM (active)
CCc1cccc2c(C(=O)CN3C(=O)NC(C)(c4cccc5ccccc45)C3=O)c[nH]c12 (centres undefined),-8%,
Cc1ccc(-n2c(-c3cc(-c4ccco4)[nH]n3)n[nH]c2=S)c(Br)c1,27.1%,
N#Cc1c(-c2ccco2)cc(-c2ccccc2)[nH]c1=O,-12.2%,
O=C(CN1C(=O)/C(=C/c2ccco2)SC1=S)NC1CCS(=O)(=O)C1 (centres undefined),,35.1 µM (active)

Compound,inhibition,IC50
COc1cc(Cn2nnc3ccccc32)ccc1O,,3.65 µM (active)
O=c1c2cc(O)c(O)cc2oc2cc(O)c(C3OC(CO)C(O)C(O)C3O)c(O)c12 (centres undefined),,6.35 µM (active)
COCCCNC(=S)N/N=C/c1ccc(O)cc1O,,6.62 µM (active)
CCOC(=O)C1(C)C=C(Nc2ccc(O)cc2)C(=O)N1c1ccc(O)cc1 (centres undefined),,2.33 µM (active)
CCOC(=O)c1ccc(N/C=C/C(=O)C(C)(C)C)cc1,-48.4%,
COc1cc(/C=N/NC(=O)c2ccoc2C)cc(OC)c1O,,18.5 µM (active)
CC1=C(C#N)c2nc(N)c(C#N)c(C)c2/C1=C\c1ccc(OCC(=O)O)c(Cl)c1,,95.7 µM (active)
COc1ccc(NC2CCCN(C(=O)c3ccncc3)C2)cc1 (centres undefined),,12 µM (active)
CCOc1cc2[nH]c(=O)n(Cc3ccc(C(=O)NCCCN4CCCC4=O)cc3)c(=O)c2cc1OCC,5.15%,
CCc1nc(SCC(=O)Nc2ccc(N(C)C)cc2)n[nH]1,,6.73 µM (active)
CCN(CC)C(=O)c1cc([N+](=O)[O-])cc2c1-c1ccc([N+](=O)[O-])cc1C2=C(C#N)C#N,19.6%,
O=C(NC(=S)Nc1ccc(O)cc1)c1ccccc1Cl,,2.31 µM (active)
CC(C)(C)CC(=O)NC(=S)Nc1ccccc1[N+](=O)[O-],-5.63%,
O=C(O)CCC1c2cc3c4cc2OC2Oc5cc6c(cc51)C(CCC(=O)O)c1cc5c7cc1OC(O6)c1cc6cc(c1)Oc1cc(cc(C(=O)O)c1)Oc1cc8cc(c1)C(Oc1cc(c(cc1C5CCC(=O)O)C3CCC(=O)O)OC(O4)c1cc(cc(c1)Oc1cc(cc(C(=O)O)c1)O8)Oc1cc(cc(C(=O)O)c1)Oc1cc(cc2c1)Oc1cc(cc(C(=O)O)c1)O6)O7 (centres undefined),-0.04%,
c1coc(-c2nnc3sc(Cc4cccs4)nn23)c1,6.69%,
Cc1cccc(NC(=S)N2CCCN(c3ncccc3[N+](=O)[O-])CC2)c1,-0.13%,
O=C(NNC(=O)c1ccccc1O)c1ccc(-c2ccc([N+](=O)[O-])cc2)o1,7.79%,
CC(C)Nc1nc(Cl)nc(Nc2ccccc2)n1,-23.3%,
N#CCCn1nc(-c2ccc(Br)cc2)cc1Nc1ccccc1NC(=O)C(F)(F)F,0.34%,
CC(O)CCc1ccc(O)cc1 (centres undefined),,8.46 µM (active)
CN(C(=O)COC(=O)CNC(=O)CNC(=O)c1ccc(Cl)cc1Cl)c1ccccc1,16.9%,
O=Cc1coc2c(ccc3ccccc32)c1=O,,10.1 µM (active)
CNC(=O)c1ccc(-c2sc3nc(N4CCOCC4)c4c(c3c2N)CCCC4)o1,,14.8 µM (active)
Nc1cc(C(=O)O)ccc1Nc1ccccc1,,5.63 µM (active)
O=C(N/N=C/c1ccc(-c2ccc(S(=O)(=O)Nc3ncccn3)cc2)o1)c1cc2ccccc2cc1O,17.8%,
Clc1cc(NCc2cccs2)ccc1N1CCOCC1,,31.5 µM (active)

Compound,inhibition,IC50
O=C1OCC/C1=C\c1ccc(O)cc1,,7.82 µM (active)
Oc1ccc(NCc2cccs2)cc1,,4.39 µM (active)
CC(=O)Oc1cc2cccc(OC(C)=O)c(=O)c2c(OC(C)=O)c1OC(C)=O,,91.6 µM (active)
c1cncc(CNc2ccc3c(c2)OCO3)c1,,7.3 µM (active)
O=C(OCCc1ccccc1)c1cc(O)c(O)c(O)c1,,29.2 µM (active)
NC1=NC(=O)S/C1=C\c1ccc(O)cc1,,3.6 µM (active)
CN(C)c1ccc(NC(N)=S)cc1,,3.1 µM (active)
COc1ccccc1CN1CC(C(=O)NCc2ncccc2C)CCC1=O (centres undefined),-1.4%,
COc1cc(/C=N/Nc2ccccn2)ccc1O,,8.27 µM (active)
COc1ccc(-c2nnc(SCC(=O)c3ccc[nH]3)n2-c2ccccc2)cc1,-19.4%,
Cc1c(Cl)cccc1NC(=S)N(CCN(C)C)C(C)c1ccco1 (centres undefined),8.35%,
CCCOc1ccc(C(=O)N2CC3(CC(c4cccc(NC(=O)[C@@H]5CCC(=O)N5)c4)=NO3)C[C@H]2C(=O)NC2(C(N)=O)CC2)cc1 (some centres undefined),-28%,
COC(=O)c1ccc(-c2ccc(/C=N/N3C(=O)C4C5C=CC(C6CC56)C4C3=O)o2)cc1 (centres undefined),-39.7%,
Nc1c(C=C2C=CC(=O)C=C2)c(=O)nc2sc(CC(=O)N3CCCCC3)nn12,,12.5 µM (active)
CC(C)CN(Cc1c(O)ccc2c3c(c(=O)oc12)CCC3)CC(C)C,,5.92 µM (active)
COc1ccc(/C=N/NC(=O)c2cc(O)c(O)c(O)c2)cc1Cn1cc([N+](=O)[O-])cn1,-93.8%,
Cn1c(SCC(=O)N/N=C/c2ccc(O)c(O)c2)nc2ccccc21,,6.12 µM (active)
Cc1cc(C)nc(NC(=O)c2ccc(Cl)cc2)n1,-13.1%,
Fc1cccc(Cl)c1Cn1nnc(-c2ccc(N3CCOCC3)cc2)n1,-16.8%,
O=C(c1ccc([N+](=O)[O-])cc1)N1CCN(c2cccc3[nH]ccc23)CC1,,8.91 µM (active)
Cc1cc(C)c2nc(-c3ccco3)cc(C(=O)O)c2c1,-31.8%,
CCc1ccc2nc3n[nH]c(N)c3cc2c1,,5.76 µM (active)
O=C(Cc1coc(-c2ccc(F)cc2)n1)NCc1ccccc1,6.02%,
CCCCN1Cc2c(nc3cc(-c4ccco4)[nH]n3c2=O)C1=O,,9.07 µM (active)
Oc1ccc(Nc2nc(N3CCCC3)c3ccccc3n2)cc1,,4.06 µM (active)
CCCCN(CC)Cc1ccc(CNC(=S)Nc2ccc(C)cc2Cl)o1,13.6%,

Compound,inhibition,IC50
C=CCNc1nnc(SC2CC(=O)N(c3ccc(OC)cc3)C2=O)s1 (centres undefined),,11.2 µM (active)
COC1=CC(=O)C(O)=C(CCCCCCC/C=C/CCCCCCCC2=C(O)C(=O)C=C(OC)C2=O)C1=O,-44.9%,
O=c1cc(-c2ccc(O)c(O)c2)oc2cc(O)c(C3OC(CO)C(O)C(O)C3O)c(O)c12 (centres undefined),,5.59 µM (active)
O=C1NC(C(=O)O)=CC(c2ccc([N+](=O)[O-])cc2)N1 (centres undefined),-6.48%,
COc1ccc(N2CSC3=C(C#N)C(c4cccc(OC)c4OC)CC(=O)N3C2)cc1 (centres undefined),,5.84 µM (active)
Nc1cnc(Nc2ccc(Br)cc2)nc1N,,12.1 µM (active)
COc1ccccc1-n1cc(CN2CCN(C3CCCCC3)C(CCO)C2)cn1 (centres undefined),8.82%,
Cc1csc(N/N=C/c2ccc(O)c([N+](=O)[O-])c2)n1,,13.2 µM (active)
Cc1ccsc1C=Nc1ccc(O)cc1,,5.76 µM (active)
Cc1cc(C(F)(F)F)nc2c(Cl)c(C(C)(C)C)nn12,-28.7%,
CC(=O)Oc1ccc(C(=O)Nc2ccccc2C(=O)N2CCCCC2)cc1,21.5%,
COC(=O)c1ccccc1-n1c(C)nc(=O)c(-c2ccccc2)c1C,10.8%,
C#CCOCCOCCOCCNc1nc(N2CCN(C(=O)CCCCCCCCCCNC(=O)[C@H]([C@@H](C)CC)n3cc(CCCCN=C(N)N)nn3)CC2)nc(N2CCN(C(=O)CCCCCCCCCCNC(=O)[C@H](CCCCN)n3cc(C[C@@H](C)CC)nn3)CC2)n1,-2.74%,
O=C(CCSc1ccccc1)Nc1ncccn1,19.5%,
COc1ccc(S(=O)(=O)Nc2c(O)ccc3ccccc23)cc1OC,,54.9 µM (active)
COc1cc(/C=C2/C(=O)ON=C2c2ccccc2)ccc1O,,14.4 µM (active)
O=C1/C(=C/c2ccncc2)SC(=S)N1Nc1ccccc1,,77.6 µM (active)
CCOC(=O)N1CCN(c2cc(NCCC(=O)O)c3c4c(onc24)-c2ccccc2C3=O)CC1,,8.63 µM (active)
CCOC(=O)N1CCN(c2ccc(O)cc2)CC1,,4.16 µM (active)
O=C(CC1SC(=O)N(c2ccccc2)C1=O)Nc1cccc2ccccc12 (centres undefined),13.9% [at 50 µM],
Cc1cc(C)cc(-n2nnc(C(=O)NCc3ccccc3)c2N)c1,-17.4%,
CCCn1c(=O)c2ccccc2n2c(=S)[nH]nc12,,3.07 µM (active)
Nc1ccc(NC(=O)NC2CCCCC2)cc1,,9.21 µM (active)
CCN(CC)c1ccc(NC(=O)CSc2nnc(N)s2)cc1C,,8.65 µM (active)
CC(C)N1CN(c2ccccc2)C(=S)N(c2ccccc2)C1,13.2%,
CC(C)N=C(NC#N)SCc1ccc(Br)cc1,-13.4%,
